POLK inh – blocks human DNA polymerase kappa activity. AID 588579. Potency, µM (titrated, usually from 107 µM), for the others: at the top dose activity, negative = inhibition, most hits filed as inhibitors. 400,000 tested, 0.53% active. Q9UBT6. purified Pol kappa, fluorescent DNA synthesis assay, 10 min; further: on the % scale 0 is the no-effect control and ±100 the full control effect
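Enzyme at 10 nM met test compounds for 15 min at room temperature. Substrate addition (50 nM final) began the reaction, which was monitored by fluorescence at 0 and 10 min.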
Pol iota inh – blocks human DNA polymerase iota activity. Q9UNA4. Pol iota fluorescent replication assay, 10 min. Potency, µM (doses to about 115 µM), for inactives: at the top dose activity, negative = inhibition, most hits filed as inhibitors. 390,000 tested, 1% active
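Pol iota at 10 nM preincubated 15 min with compounds at room temperature; reaction started with fluorescent substrate, 50 nM final. Fluorescence read kinetically at 0 and 10 min; buffer-only wells as negative control.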
TDP1 inh – inhibitors of human tyrosyl-DNA phosphodiesterase TDP1. recombinant TDP1, AlphaScreen DNA substrate cleavage. Potency, µM (top dose mostly 130 µM), without a hit: at the highest dose activity change, negative = inhibition, most hits filed as inhibitors. 350,000 tested, 0.28% active. AID 485290; further: on the % scale 0 is the no-effect control and ±100 the full control effect; nearly all actives have a fitted effect of over 40% in size
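Recombinant human Tdp1 (E. coli-expressed, 1 nM final) preincubated with compounds 15 min at room temperature, then 5'-biotin/3'-phosphotyrosine-FITC DNA substrate (15 nM final) added for 5 min. AlphaScreen beads (10 ug/ml final) added 10 min; cleavage lowers signal.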
Pol beta inh – DNA polymerase beta (human) inhibition | AID 485314 | Pol beta primer extension/strand displacement, fluorescence kinetic | 340,000 tested, 1.3% active | Potency, µM (titrated, usually from 114 µM), for inactives: at the highest dose activity change, negative = inhibition, most hits filed as inhibitors; further: on the % scale 0 is the no-effect control and ±100 the full control effect
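Homogeneous kinetic assay of primer extension and strand displacement by 10 nM Pol beta, preincubated 15 min at room temperature with compound before 50 nM substrate (final) was added. Read at 0 and 10 min; four-parameter Hill fit.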
Pol eta inh – blocks human DNA polymerase eta activity; AID 588591; recombinant Pol eta, fluorescent DNA replication assay; 390,000 tested, 1.2% active; Q9Y253; Potency, µM (titrated, usually from 114 µM), inactives show top-dose activity change, negative = inhibition, hits mostly inhibitors; further: on the % scale 0 is the no-effect control and ±100 the full control effect
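Fluorescent replication assay: 50 nM final substrate added after a 15 min room-temperature compound preincubation with 10 nM enzyme. Signal taken at 0 min and again at 10 min.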
FEN1 inh – blocks human flap endonuclease 1. Recombinant FEN1 flap cleavage, fluorescence, 15 min. Potency, µM (series often up to 114 µM), for inactives: at the top dose activity change, negative = inhibition, most hits filed as inhibitors. 390,000 tested, 0.35% active. AID 588795; further: on the % scale 0 is the no-effect control and ±100 the full control effect; nearly all actives have a fitted effect of over 65% in size
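Steps: FEN1 (10 nM) dispensed; compound added by pin tool; 15 min at room temperature; substrate added to 50 nM final; reads at 0 min and 15 min; data normalized and fitted (four-parameter Hill).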
An asterisk follows results filed as active; ? = inconclusive; . = not tested or not shown; ! = not active in a repeat; [ ] = remark or other dose. Hits are enriched below; roughly 2.4% of the tested compounds scored in any of these assays. The call rests on the fitted dose curve; in most records, active means well fitted curve in the direction sought with a large enough effect; inconclusive means small, poorly fitted or top-dose-only effect, or another doubt; inactive means no such curve, though single readings can be large; an effect the other way counts as inactive or inconclusive. Potency means the concentration at half of the fitted maximal effect.

SMILES	POLK inh	Pol iota inh	TDP1 inh	Pol beta inh	Pol eta inh	FEN1 inh
O=S(=O)(c1ccc(-c2ccon2)s1)N1CCN(c2ccncc2)CC1	-6%	40µM*	.	13%	-35%	-7%
c1ccc2c(c1)nc1n2CCS1	89µM*	-4%	4%	-6%	-16%	-2%
CC(=O)N1c2ccc(S(=O)(=O)NCC3CCC(C(=O)Nc4cccc(C)c4)CC3)cc2CC1C (stereo unspecified)	-2%	10%	3%	-2%	1%	18%
CCc1ccc(OCC(=O)NNC(=O)c2cc3ccccc3o2)cc1	-23%	33%	3%	25µM*	9%	2%
O=C(Nc1cc(C(F)(F)F)ccc1Cl)C1CCN(c2nnc(-n3cccc3)s2)CC1	-33%	?	1%[56.1 µM]	4µM*	?	3%
CC1=NN(Cc2cc(C(C)(C)C)c(O)c(C(C)(C)C)c2)C(=O)C1	-2%	?	.	1%	-6%	-13%
CC1CCN(Cc2c(O)ccc3c2O/C(=C\c2ccco2)C3=O)CC1	?	?	-3%	11µM*	56µM*	4%
COc1ccc(C)cc1NC(=O)C(OC(=O)CNC(=O)c1ccccc1)c1ccccc1 (stereo unspecified)	.	.	126µM*	.	.	.
COc1ccc(C(C)NC(=O)CN(c2cc(OC)ccc2OC)S(=O)(=O)c2ccccc2)cc1 (stereo unspecified)	-32%	?	5%	20µM*	?	3%
CCc1cccc(CC)c1NC(=O)CCS(=O)(=O)c1ccc(Br)s1	-4%	2%	0%	20µM*	-12%	6%
O=C(NCCO)c1cccc2c1C(=O)c1ccccc1-2	0%	18%	5%	8%	-3%	-21%
CC(=O)N(/N=C1\Sc2ccccc2C1=O)c1ccc(C)cc1C	1%	25%	8%	3%	-7%	-5%
CCOCCCn1c(SCc2nc3sc(C(=O)O)c(C)c3c(=O)[nH]2)nnc1-c1ccc(Cl)cc1	-5%	50%	-5%	-11%	-21%	9%
CCOc1cc(CNc2ccc(O)cc2)ccc1OCc1ccc(Cl)cc1Cl	-13%	8.9µM*	6%	?	18µM*	-13%
N/C(=N\O)c1cn(Cc2ccccc2Cl)c2ccccc12	-8%	113%	.	-13%	-20%	0%
CCCC(=O)Nc1ccc(N2CCCCC2)cc1	-10%	7%	1%	16%	-6%	-5%
Cc1cc(Cl)ccc1OCC(=O)OC(C)C(=O)N(C)C (stereo unspecified)	-17%	50µM*	.	?	?	3%
COc1ccc(C2Nc3ccccc3C(=O)N2Cc2ccccc2OC)cc1COc1ccc(NC(C)=O)cc1 (stereo unspecified)	.	.	-5%	.	.	.
O=C(Nc1ccc2nc(-c3ccco3)c(-c3ccco3)nc2c1)NC1CC1	10µM*	1.3µM*	3.2µM*	3.5µM*	1.3µM*	50µM*
Cc1ccc(S(=O)(=O)N2[C@@H](c3ccc(Cl)cc3)C(C(=O)O)=CC[C@H]2c2cccc(Cl)c2)cc1	-2%	4%	1%	.	-16%	-15%
CCOc1ccc(C(=O)Nc2cccc([N+](=O)[O-])c2)cc1Br	0%	59%	5%	2%	-17%	-1%
COc1ccc(S(=O)(=O)N(CCc2ccccc2)CC(=O)Nc2cc(C)cc(C)c2)cc1OC	-13%	21%	3%[12.3 µM]	-28%	-20%	?
CCN(CC)N=Nc1ccc(C(=O)O)cc1	-6%	1%	3%	4%	-15%	-3%
CCn1c(C)cc(/C=C2\NC(=O)N(CC(=O)Nc3ccc(F)cc3)C2=O)c1C	-6%	62%	4%	1%	-22%	-2%

Compound activity deposited in PubChem by National Center for Advancing Translational Sciences (NCATS).
